Reference: PubChem BioAssay AID2507 (National Center for Advancing Translational Sciences (NCATS), 2010)
Records with an inconclusive call do not appear. The source made the active and inactive calls. The call rests on the fitted dose curve; in most records, active means well fitted inhibition curve with a large enough effect; inconclusive means small, poorly fitted or top-dose-only effect, or effect the other way; inactive means flat fitted curve, though single readings scatter.

Experiment: Secondary Assay for General miRNAs Modulators and/or Inhibitors/Activators of miR-21: miR-30 Firefly Luciferase Assay
Conditions: HeLa miR-30 FLuc reporter, luminescence, 48 h; series mostly up to 38.3 µM; activity change, negative = inhibition: at the top concentration
Excerpt: MLSCN Grant: 1 R21 NS059478-01 Assay Provider: Qihong Huang, The Wistar Institute NCGC Assay Overview: MicroRNAs (miRNAs) are endogenously encoded small (~20-25 nucleotides), nonprotein-coding RNAs that are involved in post-transcriptional repression of target messenger RNAs (mRNAs) (Le and Hannon, 2004). Estimated to be involved in the regulation of 30% of all protein-coding mRNAs (Filipowicz et al., 2008), miRNAs play a significant role in many biological processes including cellular differentiation and tissue development (Ghildiyal and Zamore, 2009). […] Compounds active in the miR-21 FLuc assay were clustered using Leadscope and active chemical series were prioritized based on chemical properties, potential for medicinal chemistry optimization, and SAR. Within each chemical series, representative compounds were re-acquired to test for activity in a secondary assay based on the quality of their CRC, efficacy, and potency. The secondary assay to determine if compounds active in the miR-21 FLuc assay were potentially specific for miR-21 and were not general modulators of the miRNA pathway was another cell-based FLuc reporter gene assay, this time targeting miR-30. Compounds found active in both the miR-21 FLuc and miR-30 FLuc assays are not considered miR-21 specific compounds, and may be general miRNA modulators.
NCGC Assay Protocol Summary: Reagents: HeLa cells stably expressing firefly luciferase (FLuc) under the control of a CMV promoter (upstream) and a miR-30 binding sequence directly downstream of the gene. These cells also stably express miR-30. Control compounds used were compound C3 (provided by collaborator), N6-phenyladenosine (MP Biomedicals, 0215379625), and DMSO. Assay Summary: 6uL of HeLa miR-30-FLuc cells in assay buffer (DMEM, Invitrogen #21063-029; 10% FBS, HyClone #SH30071.03) were dispensed at 1000cells/well (1.7 x 10^5 cells/mL) into Greiner solid-white TC-treated 1536-well plates using a Multidrop Combi (Thermo Fisher Scientific). Plates were incubated for one hour at 37 degree Celsius, 95% humidity, 5% CO2. These assay plates were then treated with 23nL of compound or DMSO using a Kalypsys pin tool, which allows for delivery of a 24-point titration of each compound to the assay plate, with a final compound concentration ranging from approximately 40uM to 5pM. Assay plates were then incubated for 48 hours. After incubation, plates were allowed to come to RT for one hour prior to delivery of 3uL of 3X luciferase detection reagent. After a 15 minute incubation to allow for cell lysis, luciferase activity was measured using a ViewLux CCD imager (PerkinElmer), with an average exposure time of 2-12 seconds. Keywords: NIH Roadmap, MLPCN, MLSMR, qHTS, miR-21, miR-30, microRNA, firefly luciferase, FLuc.

Potency, active:
Cc1ccc(CNc2nc(-c3ccco3)nn2S(C)(=O)=O)cc1 2.83 µM
COc1ccccc1NC(=O)CSc1nnc(-c2ccccn2)o1 5.04 µM
Cc1c(-c2nsc(NC(=O)c3cccs3)n2)nnn1-c1ccc(F)cc1 0.895 µM
Clc1ccc(-n2ncc3c(NCc4ccccn4)ncnc32)cc1 12.6 µM
Cc1c(-c2nnc(SCC(=O)Nc3ccccc3F)o2)nnn1-c1ccc(F)cc1 4 µM
COc1ccc(OCC(=O)Nc2cc(-c3nc4ccccc4s3)ccc2C)cc1 4.49 µM
Cc1cc(SCC(=O)Nc2nsc(-c3ccc(C(C)(C)C)cc3)n2)nc2ccccc12 2 µM
COc1ccc(-c2nc(SCc3ccccc3)n(S(C)(=O)=O)n2)cc1 11.3 µM
CCc1ccc(-n2nnc(-c3nc(-c4cccs4)no3)c2N)cc1 1.42 µM
Cc1cc(C)n2c(SCc3ccccc3Cl)nnc2n1 14.2 µM
O=C(CSc1nnc(-c2ccc(O)cc2)o1)Nc1ccccc1Br 1.13 µM
Cc1ccccc1Nc1nc(N)nc(CN(C)c2ccccc2)n1 12.6 µM
COc1ccc(OCC(=O)Nc2ccc(-c3nc4cc(C)c(C)cc4o3)cc2)cc1 0.798 µM
Cc1cccc(-c2nsc(SCC(=O)Nc3ccc4c(c3)OCO4)n2)c1 22.5 µM
COc1ccccc1C(=O)n1nc(-c2ccco2)nc1NCc1ccc(Cl)cc1 7.98 µM
O=S(=O)(c1ccc(F)cc1)n1ccc(-c2cnc(-c3ccccc3)s2)n1 6.34 µM
COc1ccc(NC(=O)CSc2nc(SC)ns2)c(OC)c1 5.04 µM
Cc1cccc(-n2nnc(-c3nc(-c4cccs4)no3)c2N)c1C 0.159 µM
CCc1ccc2oc(C(=O)Nc3nonc3CC)c(C)c2c1 3.56 µM
COc1ccc(NCc2cccn2-c2nnc(N3CCC(C)CC3)s2)c(OC)c1 1.79 µM
CCc1cccc(-n2nnc(-c3nsc(NC(=O)c4cccs4)n3)c2C)c1 7.11 µM
CSc1nsc(SCC(=O)Nc2ccc(F)cc2F)n1 12.6 µM
Cc1ccc(SCC(=O)Nc2ccc3oc(-c4ccc(F)cc4)nc3c2)cc1 11.3 µM
COc1ccc(-c2nnc(SCC(=O)Nc3cccc(F)c3)s2)cc1 8.95 µM
CC(C)COc1ccc(C(=O)Nc2cc(-c3ccccc3)no2)cc1 2.25 µM
O=C(CSc1nnc(-c2ccc(Cl)cc2)o1)Nc1ccc(F)cc1 3.18 µM
COc1ccc(-c2csc(NC(=O)COC(=O)c3ccc(Br)o3)n2)cc1 2.25 µM
COc1nc(Nc2cccc(C(F)(F)F)c2)nc(OC)n1 22.5 µM
COCC(=O)Nc1c(C(=O)Nc2ccc3c(c2)OCCO3)oc2ccccc12 0.634 µM
CC(=O)c1cnc2nc(SCc3ccccc3)nn2c1C 12.6 µM
Cc1ccc2c(C)c(C(=O)N(C)C(C)c3ccncn3)oc2c1C (stereo not given) 22.5 µM
Cc1cccc(-c2nnc(SCC(=O)Nc3ccc(C)c(C)c3)o2)c1 3.18 µM
COc1ccc(CNc2nc(-c3ccco3)nn2C(=O)CC(C)C)cc1 11.3 µM
COc1cccc(-n2nnc(-c3nc(-c4cccs4)no3)c2N)c1 0.634 µM
COc1ccc(NC(=O)c2ncn(-c3ccccc3)n2)cc1Cl 14.2 µM

Activity change, negative = inhibition, inactive:
O=C(Nc1nnc(S(=O)(=O)N2CCCC2)s1)c1ccc(F)cc1 -22.3%
CCCn1c(=O)c2sccc2n2c(CCCC(=O)Nc3ccc(Oc4ccc(Cl)cc4)cc3)nnc12 19.4%
COc1ccccc1NC(=O)C/C(C)=N/NC(=O)c1ccccn1 -7.18%
CCC(Oc1ccccc1F)C(=O)N1CCC(c2nc3ccccc3s2)CC1 (stereo not given) 18.4%
Cc1cc(C)cc(NC(=O)CSc2nnc(CNC(=O)c3ccco3)o2)c1 4.57%
